A short description of assay [1]: qHTS assay to identify small molecule agonists of the progesterone receptor (PR) signaling pathway - cell viability counter screen (AID 1346799; calls by dose curve; note: nearly all actives have a fitted effect of over 45% in size). In short, it runs like this:
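Multiplexed viability read: CellTiter-Glo luminescence, 30 min RT, following LiveBLAzer FRET measurement on PR-UAS-bla HEK293T cells exposed to compounds 16 hr.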
A general note: qHTS replaces the single test concentration by a dilution series.

Assay [2] is described as follows: qHTS assay to identify small molecule antagonists of the TGF-beta/Smad signaling pathway - cell viability counter screen (AID 1346824). Note: nearly all actives have a fitted effect of over 50% in size. In short, it runs like this: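 SBE-bla HEK 293T cells, incubated overnight, then compound plus 0.25 ng/mL TGF-beta1 (stock added) for 5 hr at 37 C. Viability was read in the same wells by CellTiter-Glo luminescence after 30 min at room temperature.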

Assay [3] is described as follows: qHTS assay to identify small molecule agonists of the TGF-beta/Smad signaling pathway - cell viability counter screen (AID 1346829). Note: top concentration of the series differs between compounds; nearly all actives have a fitted effect of over 45% in size. In short, it runs like this: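 After overnight seating at 37 C and 5% CO2, reporter cells got compounds for 5 hr and FRET substrate for 2 hr; cell viability then came from CellTiter-Glo luminescence.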
The nature of assay [4]: qHTS assay to identify small molecule agonists of the TGF-beta/Smad signaling pathway (AID 1346859; active = well fitted activation curve with a large enough effect in the signal ratio in the repeat runs, not every such curve was filed as active; the % refers to the signal ratio; note: series mostly up to about 77 µM). In short, it runs like this:
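Screening used HEK 293T SBE-bla cells at 4,000/well. Test agents: 5 hr, 37 C. Detection: FRET substrate, 2 hr RT, then excitation 405 nm with emissions at 460 and 530 nm.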

The target in assay [5] is Thyrotropin-releasing hormone receptor (Homo sapiens) (UniProt P34981). As to the kind of experiment: qHTS assay to identify small molecule antagonists of the thyrotropin-releasing hormone receptor (TRHR) signaling pathway (AID 1346877; active = well fitted inhibition curve with a large enough effect in the repeat runs, not every such curve was filed as active; note: series mostly up to about 51 µM). In short, it runs like this:
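Kinetic fluorescence (3 min, 1 s resolution) following stimulation with TRH at 1 nM final; HEK293 cells bearing human TRHR; 5 min compound preincubation at RT; concentration-response over 15 points, triplicates.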

Assay [6] shares this target. Description: qHTS assay to identify small molecule agonists of the thyrotropin-releasing hormone receptor (TRHR) signaling pathway (AID 1346891; calls by dose curve; note: series mostly up to about 58 µM). The essentials:
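Readout was intracellular calcium fluorescence in TRHR-Hek293 cells. Cells were incubated 18 h, dye-loaded 2 h at 37 °C, and treated with compound in agonist mode.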

Assay [7] is described as follows: Human pregnane X receptor (PXR) small molecule agonists, qHTS cell viability counter screen (AID 1346977). Note: nearly all actives have a fitted effect of over 50% in size. The essentials: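 In each well, the PXR reporter HepG2 line was checked for viability: CellTiter-Fluor reagent added 23hr post-dosing, fluorescence read after 1hr incubation at 37C.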
The nature of assay [8]: Caspase-3/7 induction in HepG2 cells by small molecules, qHTS assay (AID 1346978). Note: nearly all actives have a fitted effect of over 15% in size. In short, it runs like this:
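Wild-type HepG2 cells, 2,000/well, settled 5 hr at 37 C and 5% CO2, then compound-treated for 17 hr; caspase-3/7 activity read by luminescent Caspase-Glo 3/7 after 30 min at room temperature.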

A short description of assay [9]: Caspase-3/7 induction in CHO-K1 cells by small molecules, qHTS cell viability counter screen (AID 1346979). Note: nearly all actives have a fitted effect of over 35% in size. In short, it runs like this:
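Following a 5hr settling period, CHO-K1 cells at 1,500 per well received DMSO-dissolved compounds. Cell viability was quantified 16hr later by CellTiter-Fluor fluorescence, measured after 1hr with reagent at 37C.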

Assay [10] is described as follows: Caspase-3/7 induction in CHO-K1 cells by small molecules, qHTS assay (AID 1346980). Note: nearly all actives have a fitted effect of over 15% in size. In short, it runs like this:
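Wild-type CHO-K1 cells exposed to compounds for 17hr at 37 C, 5% CO2. Caspase-3/7 activity then measured by Caspase-Glo 3/7 luminescence after 30min at room temperature.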

Assay [11] is described as follows: Caspase-3/7 induction in HepG2 cells by small molecules, qHTS cell viability counter screen (AID 1346981). Note: series mostly up to about 92 µM; nearly all actives have a fitted effect of over 30% in size. The essentials: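 In this quantitative HTS counter screen, compounds delivered in DMSO were left on unmodified HepG2 cells for 16 hr at 37 C. Viability was then determined fluorometrically with CellTiter-Fluor, in parallel with caspase-3/7 induction in the same wells.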

The target of assay [12] is Nuclear receptor subfamily 1 group I member 2 (Homo sapiens) (UniProt O75469). As to the kind of experiment: Human pregnane X receptor (PXR) small molecule agonists, qHTS assay (AID 1346982). Note: nearly all actives have a fitted effect of over 35% in size. In short, it runs like this: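 Reporter HepG2 cells expressing PXR-Luc are cultured in charcoal-stripped FBS (5%), treated with compounds for 24 hr at 37 C, and assayed by ONE-Glo luminescence after 30 min at room temperature.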

For assay [13], the target named is Cytochrome P450 2C19 (Homo sapiens) (UniProt P33261). Description: Cytochrome P450 Family 2 Subfamily C Member 19 (CYP2C19) small molecule antagonists: luciferase reporter qHTS assay (AID 1671197). Note: nearly all actives have a fitted effect of over 65% in size. Note: potency is the fitted concentration of half-maximal effect. In short, it runs like this: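 Inhibition of CYP2C19 was scored from loss of luminescence in a P450-Glo proluciferin substrate assay, NADPH-started and run 1 h at 37C, with ketoconazole as positive control.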
In general terms: Reporter assays use an easily measured gene product as a stand-in for the process of interest.

The target in assay [14] is Cytochrome P450 2C9 (Homo sapiens) (UniProt P11712). Description: Cytochrome P450 Family 2 Subfamily C Member 9 (CYP2C9) small molecule antagonists: luciferase reporter qHTS assay (AID 1671198). Note: nearly all actives have a fitted effect of over 50% in size. Note: potency is the fitted concentration of half-maximal effect. The essentials:
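P450-Glo proluciferin substrate with CYP2C9 enzyme; 10 min RT preincubation, then NADPH regeneration 1 h at 37C; luciferin detection reagent 20 min RT, luminescence in relative luminescence units.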

The target in assay [15] is Cytochrome P450 1A2 (Homo sapiens) (UniProt P05177). As to the kind of experiment: Cytochrome P450 Family 1 Subfamily A Member 2 (CYP1A2) small molecule antagonists: luciferase reporter qHTS assay (AID 1671199). Note: nearly all actives have a fitted effect of over 50% in size. Note: potency is the fitted concentration of half-maximal effect. In short, it runs like this:
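Steps: enzyme-substrate mix dispensed; test compounds and furafylline control pinned in; 10 min room temperature; NADPH regeneration solution added, 1 h; reaction stopped with luciferin detection reagent; luminescence read after 20 min.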

Assay [16] addresses Voltage-gated inwardly rectifying potassium channel KCNH2 (Homo sapiens) (UniProt Q12809). Description: Human Ether-a-go-go-Related Gene (hERG) channel small molecule antagonists: fluorescence cell-based qHTS assay (AID 1671200). In short, it runs like this:
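In this thallium-flux screen, overnight-cultured U2OS cells bearing the channel are dye-loaded in darkness for an hour, rested 10 min at room temperature, and then monitored kinetically at 480/540 nm for two minutes post-stimulus.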
For orientation: hERG is a cardiac potassium channel; its block is linked to QT prolongation.

The target of assay [17] is Cytochrome P450 2D6 (Homo sapiens) (UniProt P10635). As to the kind of experiment: Cytochrome P450 Family 2 Subfamily D Member 6 (CYP2D6) small molecule antagonists: luciferase reporter qHTS assay (AID 1671196). The essentials: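 Test chemicals meet CYP2D6 plus proluciferin substrate (10 min, RT); NADPH regenerating solution then drives turnover for 1 h. Detection reagent halts the reaction; luminescence measured after 20 min.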

The target in assay [18] is Cytochrome P450 3A4 (Homo sapiens) (UniProt P08684). As to the kind of experiment: Cytochrome P450 Family 3 Subfamily A Member 4 (CYP3A4) small molecule antagonists: luciferase reporter qHTS assay (AID 1671201). The essentials: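 CYP3A4 activity was followed with a P450-Glo proluciferin substrate. Test compounds in DMSO were preincubated 10 min; NADPH regeneration then ran 1 h, and light output was read 20 min after detection reagent.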

Assay [19] concerns the target Nuclear receptor subfamily 1 group I member 2 (Rattus norvegicus) (UniProt Q9R1A7). As to the kind of experiment: Rat pregnane X receptor (rPXR) activation by small molecules, qHTS assay (AID 1346983). Note: nearly all actives have a fitted effect of over 20% in size. The following applies: rPXR luciferase reporter cells, One-Glo luminescence, 24 h; max activation: stronger effect = higher value. The essentials:
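Cell-based rPXR activation assay: rPXR cells, 2,000 per well, rested 5hr at 37 C, then exposed to compounds in DMSO for 24 hr at 37 C. Luciferase activity read by One-Glo luminescence after 30 min at room temperature.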

Assay [20] has as its target Nuclear receptor subfamily 1 group I member 2 (Homo sapiens) (UniProt O75469). Description: Human pregnane X receptor (PXR) activation by small molecules, qHTS assay (AID 1346985). Note: nearly all actives have a fitted effect of over 40% in size. In short, it runs like this: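 DPX-2 cells (HepG2 co-transfected with a PXR response element and a CYP3A4-promoter luciferase construct) were seeded at 2,000 per well, rested 5 hr at 37C, then exposed to DMSO-dissolved compounds for 24 hr. Activation was read as luciferase luminescence.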

Where “and” joins values, the source holds several entries; their conditions need not be identical. Identical values can stand only once. Inconclusive results are not listed. The source holds several records for some structures; these can differ, active in one and inactive in another. Calls of active or inactive are those of the source. Unless noted, calls come from the whole dose curve; as a rule, active = well fitted curve in the direction sought with a large enough effect in the repeat runs; inconclusive = weak or mixed curves; inactive = no such curve, though single readings can be large; an effect the other way counts as inactive or inconclusive.
% is set by controls: 0 for no effect and ±100 for the full control effect.

Chain of Cytochrome P450 1A2 (Homo sapiens) (P05177 whole entry, looked up): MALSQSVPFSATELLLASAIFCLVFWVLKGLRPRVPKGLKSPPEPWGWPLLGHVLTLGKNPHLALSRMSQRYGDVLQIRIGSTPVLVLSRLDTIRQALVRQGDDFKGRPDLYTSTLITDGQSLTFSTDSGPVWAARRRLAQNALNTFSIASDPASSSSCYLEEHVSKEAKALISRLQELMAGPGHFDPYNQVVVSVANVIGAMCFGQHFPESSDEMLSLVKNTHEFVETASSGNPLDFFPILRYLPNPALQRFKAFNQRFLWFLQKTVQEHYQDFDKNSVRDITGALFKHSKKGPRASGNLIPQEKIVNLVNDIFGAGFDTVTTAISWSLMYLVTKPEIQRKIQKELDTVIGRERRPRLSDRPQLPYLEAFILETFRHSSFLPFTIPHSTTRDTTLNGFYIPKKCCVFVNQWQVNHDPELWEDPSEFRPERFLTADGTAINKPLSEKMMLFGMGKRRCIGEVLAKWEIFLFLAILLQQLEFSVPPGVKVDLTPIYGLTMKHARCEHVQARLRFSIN
Chain of Cytochrome P450 2C19 (Homo sapiens) (P33261 whole entry, looked up): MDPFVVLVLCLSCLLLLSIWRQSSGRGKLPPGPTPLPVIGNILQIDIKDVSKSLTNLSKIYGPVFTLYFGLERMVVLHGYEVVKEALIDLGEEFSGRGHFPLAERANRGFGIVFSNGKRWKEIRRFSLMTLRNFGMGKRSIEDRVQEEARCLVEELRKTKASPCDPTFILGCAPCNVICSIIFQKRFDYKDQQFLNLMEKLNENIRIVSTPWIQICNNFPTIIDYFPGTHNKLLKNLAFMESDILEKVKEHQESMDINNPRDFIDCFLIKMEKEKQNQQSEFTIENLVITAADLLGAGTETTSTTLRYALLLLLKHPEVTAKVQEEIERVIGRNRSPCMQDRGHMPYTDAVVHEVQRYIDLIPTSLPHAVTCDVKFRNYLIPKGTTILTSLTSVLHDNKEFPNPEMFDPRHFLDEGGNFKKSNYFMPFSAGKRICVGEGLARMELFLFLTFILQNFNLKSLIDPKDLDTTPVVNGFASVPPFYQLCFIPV
Chain of Thyrotropin-releasing hormone receptor (Homo sapiens) (P34981 whole entry, looked up): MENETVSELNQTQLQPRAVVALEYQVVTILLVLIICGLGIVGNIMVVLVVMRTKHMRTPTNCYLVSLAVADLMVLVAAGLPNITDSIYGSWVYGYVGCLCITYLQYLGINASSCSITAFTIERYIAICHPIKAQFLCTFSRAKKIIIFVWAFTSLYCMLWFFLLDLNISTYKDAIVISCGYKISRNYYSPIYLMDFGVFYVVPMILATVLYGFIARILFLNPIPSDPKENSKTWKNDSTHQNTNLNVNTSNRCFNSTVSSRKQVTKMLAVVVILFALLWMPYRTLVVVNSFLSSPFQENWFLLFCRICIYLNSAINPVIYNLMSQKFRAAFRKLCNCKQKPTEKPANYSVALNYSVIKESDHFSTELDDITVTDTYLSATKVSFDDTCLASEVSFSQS
Chain of Voltage-gated inwardly rectifying potassium channel KCNH2 (Homo sapiens) (Q12809 whole entry, looked up): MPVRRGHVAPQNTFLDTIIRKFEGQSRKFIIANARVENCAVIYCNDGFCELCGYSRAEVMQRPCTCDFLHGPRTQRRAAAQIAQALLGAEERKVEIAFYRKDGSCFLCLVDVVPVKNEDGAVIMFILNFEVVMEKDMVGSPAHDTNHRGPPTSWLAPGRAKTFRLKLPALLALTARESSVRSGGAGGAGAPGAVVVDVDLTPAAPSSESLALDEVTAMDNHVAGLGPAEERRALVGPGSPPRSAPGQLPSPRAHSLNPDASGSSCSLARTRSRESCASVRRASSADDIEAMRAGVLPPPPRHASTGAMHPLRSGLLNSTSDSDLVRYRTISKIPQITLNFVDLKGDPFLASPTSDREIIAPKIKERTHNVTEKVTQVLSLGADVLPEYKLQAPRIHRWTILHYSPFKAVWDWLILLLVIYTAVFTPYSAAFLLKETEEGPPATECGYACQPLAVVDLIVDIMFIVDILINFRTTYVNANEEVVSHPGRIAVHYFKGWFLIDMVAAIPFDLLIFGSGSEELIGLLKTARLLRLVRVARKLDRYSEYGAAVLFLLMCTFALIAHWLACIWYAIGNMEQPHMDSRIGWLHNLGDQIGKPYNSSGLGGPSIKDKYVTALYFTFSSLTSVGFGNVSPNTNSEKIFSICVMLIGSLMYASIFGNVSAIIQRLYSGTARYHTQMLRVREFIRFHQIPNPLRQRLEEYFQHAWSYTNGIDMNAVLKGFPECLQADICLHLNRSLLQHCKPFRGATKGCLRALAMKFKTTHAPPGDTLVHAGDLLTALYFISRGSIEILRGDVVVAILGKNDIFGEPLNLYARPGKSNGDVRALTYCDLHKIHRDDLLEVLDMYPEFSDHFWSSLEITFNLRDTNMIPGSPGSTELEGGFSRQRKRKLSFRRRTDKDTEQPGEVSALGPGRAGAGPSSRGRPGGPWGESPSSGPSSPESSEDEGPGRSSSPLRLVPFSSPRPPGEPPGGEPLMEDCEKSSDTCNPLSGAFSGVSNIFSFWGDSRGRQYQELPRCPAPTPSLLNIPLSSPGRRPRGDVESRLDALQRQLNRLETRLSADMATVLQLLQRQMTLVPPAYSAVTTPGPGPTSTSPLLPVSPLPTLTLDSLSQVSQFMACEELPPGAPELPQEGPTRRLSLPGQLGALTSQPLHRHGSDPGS
Chain of Cytochrome P450 2D6 (Homo sapiens) (P10635 whole entry, looked up): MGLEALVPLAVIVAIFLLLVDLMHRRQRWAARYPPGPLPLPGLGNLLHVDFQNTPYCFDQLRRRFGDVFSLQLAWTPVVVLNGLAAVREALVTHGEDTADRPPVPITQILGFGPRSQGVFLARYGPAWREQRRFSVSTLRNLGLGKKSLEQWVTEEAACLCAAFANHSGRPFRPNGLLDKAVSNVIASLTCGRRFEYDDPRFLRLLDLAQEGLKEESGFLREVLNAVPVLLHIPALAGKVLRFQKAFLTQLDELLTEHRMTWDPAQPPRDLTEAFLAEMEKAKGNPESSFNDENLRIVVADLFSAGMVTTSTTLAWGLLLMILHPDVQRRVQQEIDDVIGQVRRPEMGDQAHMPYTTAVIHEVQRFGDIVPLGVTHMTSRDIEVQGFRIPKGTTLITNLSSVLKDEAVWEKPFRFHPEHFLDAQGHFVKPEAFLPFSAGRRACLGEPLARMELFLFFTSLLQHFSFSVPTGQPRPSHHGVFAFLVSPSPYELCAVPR
Chain of Nuclear receptor subfamily 1 group I member 2 (Homo sapiens) (O75469 whole entry, looked up): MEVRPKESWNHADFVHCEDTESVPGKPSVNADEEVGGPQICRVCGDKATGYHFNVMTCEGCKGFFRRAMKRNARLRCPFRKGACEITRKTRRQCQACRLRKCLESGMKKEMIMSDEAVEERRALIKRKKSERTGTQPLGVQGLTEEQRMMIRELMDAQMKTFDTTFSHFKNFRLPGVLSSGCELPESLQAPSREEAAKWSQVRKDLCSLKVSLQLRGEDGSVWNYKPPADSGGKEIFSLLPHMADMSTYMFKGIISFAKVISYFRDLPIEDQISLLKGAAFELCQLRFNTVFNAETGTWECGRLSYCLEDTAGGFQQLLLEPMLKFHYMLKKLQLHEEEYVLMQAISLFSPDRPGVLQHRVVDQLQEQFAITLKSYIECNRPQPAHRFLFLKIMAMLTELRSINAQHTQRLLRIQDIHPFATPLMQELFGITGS
Chain of Cytochrome P450 2C9 (Homo sapiens) (P11712 whole entry, looked up): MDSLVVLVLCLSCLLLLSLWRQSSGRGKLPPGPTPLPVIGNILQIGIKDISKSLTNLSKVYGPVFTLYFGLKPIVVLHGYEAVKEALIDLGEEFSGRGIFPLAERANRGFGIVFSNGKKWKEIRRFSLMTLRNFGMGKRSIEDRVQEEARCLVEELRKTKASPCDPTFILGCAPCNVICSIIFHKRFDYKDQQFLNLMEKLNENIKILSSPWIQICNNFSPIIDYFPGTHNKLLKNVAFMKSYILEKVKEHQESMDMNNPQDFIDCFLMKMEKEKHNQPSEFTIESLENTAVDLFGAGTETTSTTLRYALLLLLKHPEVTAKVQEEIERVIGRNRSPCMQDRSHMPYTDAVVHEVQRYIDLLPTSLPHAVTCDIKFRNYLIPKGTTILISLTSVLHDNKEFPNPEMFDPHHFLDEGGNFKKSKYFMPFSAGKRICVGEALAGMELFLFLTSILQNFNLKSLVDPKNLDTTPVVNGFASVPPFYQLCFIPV
Chain of Cytochrome P450 3A4 (Homo sapiens) (P08684 whole entry, looked up): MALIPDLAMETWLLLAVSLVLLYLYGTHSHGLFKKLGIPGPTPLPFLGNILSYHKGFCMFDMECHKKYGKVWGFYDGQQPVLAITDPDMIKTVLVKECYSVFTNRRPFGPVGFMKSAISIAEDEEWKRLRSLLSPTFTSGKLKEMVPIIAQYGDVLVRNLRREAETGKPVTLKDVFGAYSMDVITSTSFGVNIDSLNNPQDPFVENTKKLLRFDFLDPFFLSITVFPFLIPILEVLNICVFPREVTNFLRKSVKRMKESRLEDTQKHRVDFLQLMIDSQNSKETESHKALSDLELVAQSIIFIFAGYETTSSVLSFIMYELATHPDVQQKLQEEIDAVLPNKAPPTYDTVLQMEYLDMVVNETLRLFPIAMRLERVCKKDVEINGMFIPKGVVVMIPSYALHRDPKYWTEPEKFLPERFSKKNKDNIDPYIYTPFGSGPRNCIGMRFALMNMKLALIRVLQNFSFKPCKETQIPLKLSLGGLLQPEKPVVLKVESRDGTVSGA
Chain of Nuclear receptor subfamily 1 group I member 2 (Rattus norvegicus) (Q9R1A7 whole entry, looked up): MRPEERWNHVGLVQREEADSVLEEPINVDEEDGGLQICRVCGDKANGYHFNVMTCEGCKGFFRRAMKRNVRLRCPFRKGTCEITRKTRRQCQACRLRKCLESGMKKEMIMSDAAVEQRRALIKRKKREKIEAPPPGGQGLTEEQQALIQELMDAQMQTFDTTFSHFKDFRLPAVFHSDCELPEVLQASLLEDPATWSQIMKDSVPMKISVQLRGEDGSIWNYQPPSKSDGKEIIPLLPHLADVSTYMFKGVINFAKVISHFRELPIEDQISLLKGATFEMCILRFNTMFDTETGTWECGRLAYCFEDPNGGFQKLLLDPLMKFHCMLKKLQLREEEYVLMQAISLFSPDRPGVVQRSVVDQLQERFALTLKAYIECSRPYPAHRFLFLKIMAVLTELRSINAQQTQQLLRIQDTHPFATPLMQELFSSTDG

Take `CCCCC(CC)COC(=O)CCCCC(=O)OCC(CC)CCCC` (stereo unspecified): the Potency result in assay [1], in assay [2], in [3], in assay [5], in [7] and in assay [8] was “inactive” in each case. Besides, the Potency entry in [9], in [11] and in assay [12] was “inactive” in each case. Moreover, the outcome in assay [4], in assay [6], in assay [10] and in [16] was inactive. For the same compound, the Potency in assay [13] was 70.6 µM (active); in [14], 28.3 µM (active); in assay [15], “inactive and 35.6 µM (active)”.

For the compound `CC(=O)CC(=O)Nc1ccccc1C`, the Potency result in assay [1], in assay [2], in assay [3], in assay [5], in assay [7] and in [8] was “inactive” in each case. Further, the Potency result in assay [9], in [11], in assay [12], in [17] and in assay [13] was “inactive” each time. For the same compound, the outcome in assay [4], in assay [6], in assay [10] and in assay [16] was inactive. Further, the Potency in [15] is 39.9 µM (active).

As for `O=C1CCC(N2C(=O)c3ccccc3C2=O)C(=O)N1` (stereo unspecified), the Potency entry in assay [1], in [2], in assay [3], in assay [5], in assay [7] and in [8] was “inactive” each time. For the same compound, the Potency entry in [9], in assay [11], in assay [12], in [13], in assay [14] and in assay [15] was “inactive” throughout. In addition, the Potency entry in [18] was “inactive”. Moreover, the call in [4], in assay [6], in assay [10] and in assay [16] was inactive.

As to `Cc1cccnc1`, the Potency result in assay [1], in assay [2], in [3], in assay [5], in assay [7] and in assay [9] was “inactive” throughout. Besides, the Potency entry in assay [11], in assay [12], in assay [17], in assay [13], in assay [14] and in assay [15] was “inactive” in each case. Besides, in assay [18], the Potency result was “inactive”. The compound was called inactive in assay [4], in assay [6], in [10] and in assay [16].

On to `CC(=O)Nc1ccccc1`, for which the Potency entry in [1], in assay [2], in assay [3], in assay [5], in assay [7] and in assay [8] was “inactive” each time. The Potency entry in assay [11], in [12], in [20], in assay [14], in assay [15] and in assay [18] was “inactive” each time. The outcome in [4], in assay [6], in assay [10] and in assay [16] was inactive. For the same compound, the max activation in assay [19] was -1.12% (inactive). Further, the Potency in [13] is 71.3 µM (active) and inactive.

Take `COc1cc(Cc2cnc(N)nc2N)cc(OC)c1OC`: the Potency result in [1], in assay [2], in [3], in assay [5], in assay [7] and in [8] was “inactive” each time. The Potency result in assay [9], in assay [11], in [17], in assay [13] and in [14] was “inactive” each time. The compound was classed as inactive in assay [4], in assay [6], in [10] and in assay [16]. Moreover, in [15], the Potency is 35.5 µM (active) and inactive.

`Cc1ccc(S(N)(=O)=O)cc1`: the Potency entry in assay [1], in [2], in assay [3], in [5], in assay [7] and in assay [9] was “inactive” throughout. In addition, the Potency result in [11], in [12], in assay [17], in assay [14] and in assay [15] was “inactive” throughout. The result in assay [4], in assay [6], in [10] and in assay [16] was inactive. Besides, the Potency in [13] was 19.9 µM (active) and inactive.

Source of the values: PubChem BioAssay (Tox21).
